# Shiga toxin inh: Shiga toxin inhibition | Vero cells, Shiga toxin protein synthesis inhibition reporter | inhibition, % at 38.7 µM | actives 9.2% (n = 290,000); in the data active = inhibition mostly above about 28%, no sharp cut-off; inactive = mostly below about 43%; note: 0% is about no effect
# CHX counter: affects cycloheximide protein synthesis inhibition readout, counter-screen | cell reporter, cycloheximide protein synthesis inhibition counterscreen | max response, % | actives 12% (n = 300,000) | AID 2314; in the data active = max response mostly above about 13%, no sharp cut-off; inactive = mostly below about 14%; note: read at 38.3 µM for the half of the compounds with a filed dose; 0% is about no effect
# HCMV antiviral: blocks human cytomegalovirus replication; HFF cells, HCMV-luciferase reporter, 72 h; stronger effect = lower value; AID 1259415; activity change, negative = inhibition, % at 57.5 µM; actives 4.5% (n = 410,000); in the data active = activity change below about -60%; inconclusive = no clear call, values can overlap the other calls; inactive = above about -39%; note: % is set by controls: 0 for no effect and ±100 for the full control effect
#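 Cell-based, HFFs, 1000 cells/well, 16 h 37C; cpds in DMSO + HCMV-luc, MOI 1 PFU/cell; 72 h 37C; OneGlo luminescence after 5 min RT; norm. to buffer vs Salinomycin 10uM.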
# HCV inh: HCV inhibition | actives 3.4% (n = 340,000) | Potency, µM (top dose mostly 41.8 µM), for the others: top-dose activity change, negative = inhibition, usual class: inhibitors | Huh7.5.1 HCVcc-Cre infection, luciferase reporter, 44 h; note: potency is the fitted concentration of half-maximal effect; % is set by controls: 0 for no effect and ±100 for the full control effect
#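 A cell-based infection assay in which seeded cells (1,000 per well) receive test compound after 4 h, are inoculated with HCVcc-Cre at approximately 0.5 moi, and are incubated 44 h before luminescence detection.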
# Pf growth 48h: inhibits P. falciparum growth in the first generation, 48 h; P. falciparum luciferase growth in erythrocytes, 48 h; Potency, µM (titrated, usually from 28.7 µM), for the others: at the top dose activity change, negative = inhibition, most hits filed as inhibitors; actives 5.9% (n = 310,000); note: potency is the fitted concentration of half-maximal effect; % is set by controls: 0 for no effect and ±100 for the full control effect
#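 Firefly luciferase activity from engineered P. falciparum reports growth; inhibitors lower the luminescent signal. Cultures contained 2% hematocrit erythrocytes at 0.1% final parasitemia.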
# Pf growth 96h: inhibits malaria parasite growth, 96 h; P. falciparum luciferase reporter growth, 96 h; Potency, µM (series often up to 28.7 µM), without a hit: top-dose activity change, negative = inhibition, actives largely listed as inhibitors; actives 6.9% (n = 320,000); AID 504834; note: potency is the fitted concentration of half-maximal effect; % is set by controls: 0 for no effect and ±100 for the full control effect
#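 Erythrocytes infected with luciferase-expressing P. falciparum were dispensed at 2% hematocrit and 0.05% parasitemia (final), then incubated with compounds 96 hours at 37 C in 5% CO2. Luminescence after detection reagent addition reported growth.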
# * hit, by the source's call; i = inactive; ? = inconclusive; nt = not tested or not shown; [ ] = remark or other dose. Shown are actives, neighbours in structure and some others; about 21% of the full set was active somewhere. Unless noted, calls come from the whole dose curve; as a rule, active = well fitted inhibition curve with a large enough effect; inconclusive = small, poorly fitted or top-dose-only effect, or another doubt; inactive = no such curve, though single readings can be large or run the other way.
SMILES,Shiga toxin inh,CHX counter,HCMV antiviral,HCV inh,Pf growth 48h,Pf growth 96h
CCC(=O)Nc1ccc(C(=O)OCc2ccccc2Cl)cc1,18,33*,?,-14%,nt,44%
C/C(CC(=O)Nc1ccc([N+](=O)[O-])cc1)=N/NC(=O)C1C2CCCCC21 (stereo not given),36,19*,5,-6%,7%,5%
Cc1c(NC(=O)Nc2cccs2)cccc1[N+](=O)[O-],32,12*,-72*,?,0%,-26%
Clc1ccc(N2CCN(c3ncnc4c3nc3n4CCCC3)CC2)cc1,nt,nt,-69*,nt,nt,nt
COc1cc([C@@H]2c3cc4c(cc3[C@@H](O)[C@@H](CO)[C@@H]2CO)OCO4)cc(OC)c1O[Si](C)(C)C(C)(C)C,-16,-9,nt,nt,9.3µM*,?
COc1cc(C2SCC(=O)N2Cc2ccccc2)ccc1O (stereo not given),-5,8,6,9%,2%,9.3µM*
CC1CC(C)CN(S(=O)(=O)c2ccc(Oc3ccc([N+](=O)[O-])cc3)cc2)C1 (stereo not given),24,3,-72*,?,9%,?
c1ccc2c(CNC3CCCCC3)c[nH]c2c1,-10,-4,-29,4%,nt,13µM*
Cc1sc2ncnc(N3CCC(C(=O)Nc4nnc(SCc5ccccc5F)s4)CC3)c2c1C,nt,nt,-14,4%,12%,19%
O=C(COC(=O)CNC(=O)c1ccccc1)NCCCc1ccccc1,nt,nt,-18,1%,nt,nt
COc1ccc(Cl)cc1C(=O)Nc1ccc2c(c1)OCCO2,36*,30*,197,?,201%,?
CN(C)CCCN(C(=O)C1=COCCO1)c1nc2ccc(Br)cc2s1,-6,-1,6,13µM*,?,?
COc1cccc(OC)c1C(=O)O/N=C(\N)c1ccncc1,-11,23*,-14,1%,?,12µM*
C[C@@H]1NC(=O)[C@H](CCC(N)=O)NC(=O)c2cc([N+](=O)[O-])cc(I)c2NCCC[C@@H](C(N)=O)NC1=O,-4,3,-21,-5%[8.37 µM],32%,13%
O=C1CN(C(=O)/C=C/c2cccc(Cl)c2)c2ccccc2N1,-10,-3,-22,14µM*,?,?
Cc1ccc(CCN2CC(C(=O)NCCCN3CCC(C)CC3)CC2=O)cc1 (stereo not given),1,10,-9,11%,?,?
CC(=O)Nc1ccc(C(=O)OCCCOC(=O)c2ccc(NC(C)=O)cc2)cc1,-2,-2,25,0%,15%,9%
C/C(CC(=O)Nc1ccc([N+](=O)[O-])cc1)=N/NC(=O)C1CC12CCC2 (stereo not given),-19,0,-21,-3%,13%,246%
COC(CN(C)S(=O)(=O)c1cc2c3c(c1)CCC(=O)N3CCC2)OC,-4,-2,-18,4%,9%,9%
CC(=O)c1c(C)nn(CC(O)COc2ccc3ccccc3c2)c1C (stereo not given),-10,0,-5,?,15%,2%
O=C(c1cnn2c1NC(c1ccc(Br)cc1)CC2C(F)(F)F)N1CCN(C23CC4CC(CC(C4)C2)C3)CC1 (stereo not given),-3,-4,109,-6%,3.7µM*,8.3µM*
CC(NC(=O)CSc1ncccn1)c1ccc(Cl)cc1Cl (stereo not given),4,7,13,-9%,-14%,-3%
Cc1ccc(/C=N/NC(=O)c2ccoc2C)o1,117*,44*,76,20%,104%,40%
O=C(N/N=C/c1cnc(N2CCCCC2)s1)c1ccc(C(F)(F)F)cc1,-7,1,14,11µM*,3.3µM*,?
COc1ccccc1/C=C(\NC(=O)c1ccc(OC)c(OC)c1)C(=O)Nc1ccc([N+](=O)[O-])cc1,-6,-3,-22,-17%,-4%,?
SMILES,Shiga toxin inh,CHX counter,HCMV antiviral,HCV inh,Pf growth 48h,Pf growth 96h
O=C(COc1ccc(Nc2ccccc2)cc1)Nc1ccncc1,nt,nt,-31,?,-6%,0%
O=c1cc(CSc2ccc(Cl)cc2)nc(-c2ccccn2)[nH]1,3,-2,-61*,?,2.3µM*,1.9µM*
COC(=O)c1[nH]c2cc(C)ccc2c1NC(=O)CN1CCN(C(=O)c2ccco2)CC1,-18,-3,87,?,?,3.3µM*
Clc1ccc(/C=C/c2ncc3ccccn23)cc1,83*,33*,60,-28%,28%,0%
COc1ccc(-n2ncc(N(C)n3cccc3)c(Cl)c2=O)cc1,87*,28*,79,13%,306%,i
O=C(COC(=O)/C=C/c1ccc(Cl)cc1Cl)Nc1cccc(S(=O)(=O)NC2=NCCC2)c1,nt,nt,-69*,nt,nt,nt
COc1ccc(NC(=O)CCCSc2nc(-c3ccco3)cc(C(F)(F)F)n2)cc1,nt,nt,-16,nt,nt,nt
CC(=O)OCC1(C)CN(c2ccccc2)N(C(=O)c2ccc(F)cc2)C1=O (stereo not given),-2,1,-10,16%,-9%,4%
O=C(c1ccccc1SCc1ccc(F)cc1)N1CCOCC1,-2,7,-16,4%,-18%,34%
O=C(N/N=C/c1ccc2c(c1)OCO2)c1ccc2c(c1)OCO2,72*,42*,12,-9%,15%,96%
CCc1nc(Nc2ccc(O)cc2)c2oc3ccccc3c2n1,34,10,32,?,?,?
Cc1ccc2nc(N(CCCN(C)C)C(=O)c3cc4ccccc4oc3=O)sc2c1,21,18,?,?,?,10µM*
C[N+](C)(C)CCOC(=O)C(O)(c1ccccc1)c1ccccc1,nt,nt,nt,nt,0%,11µM*
COc1ccc(C(=O)Cn2c(NCCCl)nc3ccccc32)cc1,-2,1,-11,-11%,-2%,?
CCCn1c(Oc2ccccc2)nc2c1c(=O)n(C)c(=O)n2C,-8,-2,-29,8%,4%,?
CC1CCCCN1S(=O)(=O)c1ccc(C(=O)N(CCCN(C)C)c2nc3ccc(Br)cc3s2)cc1 (stereo not given),-3,13,51,?,?,0%
Cc1cc(C)cc(N2Cc3ccccc3C2)c1,-2,-4,15,22%,nt,4.1µM*
Cc1c(C(=O)C(=O)NCC2CCCO2)c2ccccc2n1C (stereo not given),1,7,?,8%,4%,71%
Cc1onc(-c2ccc(Cl)cc2Cl)c1-c1csc(N/N=C/c2ccccc2)n1,-1,1,-35,?,3.7µM*,?
CN(CCO)C(=O)c1nc[nH]c1C(=O)N1CCN(c2ccccc2)CC1,nt,nt,-3,nt,nt,nt
COc1ccc2c(c1)CCc1c(C(=O)Nc3ccc(F)c(Cl)c3)noc1-2,nt,nt,64,nt,nt,nt
O=C(/C=C/c1cccc([N+](=O)[O-])c1)Nc1ccc(Cl)cn1,78,8,-5,-29%,-69%,95%
COCC(C)n1c(SCc2ccc(C(=O)OC)cc2)nc2ccccc2c1=O (stereo not given),-6,1,2,2%,?,?

# Assay outcomes (PubChem BioAssay)
